Source: PubChem BioAssay AID1159580 (chemical genetic matrix, 2015)
Where “and” joins values, the source holds several entries; their conditions need not be identical. Identical values can stand only once. The whole screen tested about 5,500 compounds, of which about 2,000 (36%) were called active. Roughly 18% stayed inconclusive and do not appear here. No stated cut-off is given here; in the data, active means normalized growth mostly below about 0.91 (no sharp cut-off); inconclusive means no clear call, values can overlap the other calls; inactive means mostly above about 0.92. The list shows a part of the results.

Assay: chemical genetic growth profiling, strain panel (AID 1159580);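 further: tested at 20 µM; growth read once vehicle control cultures reached saturation at 30 °C; 1 = growth at the plate median or of vehicle wells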
Conditions: S. cerevisiae deletion strains, growth OD

Measured: normalized growth

CC(=O)O[C@H]1CC[C@]2(C)C3CC[C@@]4(C)C(CC5O[C@@]6(CCC(C)CO6)[C@@H](C)C54)C3CC[C@@H]2C1 (stereo not given in full)
inactive: locus YAL021C, strain ccr4, stronger effect = lower value 1.02 | locus YAL026C, strain drs2, stronger effect = lower value 1.02 | locus YAL030W, strain snc1, stronger effect = lower value 1.01 | locus YBL061C, strain skt5, stronger effect = lower value 1.01 | locus YBR009C, strain hhf1, stronger effect = lower value 1.03 | locus YBR021W, strain FUR4, stronger effect = lower value 0.996 | locus YBR023C, strain chs3, stronger effect = lower value 1.01 | locus YBR171W, strain sec66, stronger effect = lower value 1.03 | locus YBR229C, strain ROT2, stronger effect = lower value 0.99 | locus YBR231C, strain swc5, stronger effect = lower value 1 | locus YBR279W, strain paf1, stronger effect = lower value 1.01 | locus YCL011C, strain gbp2, stronger effect = lower value 1 | locus YCL016C, strain dcc1, stronger effect = lower value 1.01 | locus YCL029C, strain bik1, stronger effect = lower value 0.993 | locus YCL069W, strain vba3, stronger effect = lower value 1.02 | locus YCR088W, strain abp1, stronger effect = lower value 1.02 | locus YDL005C, strain med2, stronger effect = lower value 1.03 | locus YDL035C, strain GPR1, stronger effect = lower value 1.03 | locus YDL040C, strain nat1, stronger effect = lower value 1 | locus YDL074C, strain BRE1, stronger effect = lower value 1.02 | locus YDL101C, strain DUN1, stronger effect = lower value 0.986 | locus YDL185W, strain tfp1, stronger effect = lower value 0.986 | locus YDL192W, strain arf1, stronger effect = lower value 0.997 | locus YDR001C, strain nth1, stronger effect = lower value 1.01 | locus YDR069C, strain doa4, stronger effect = lower value 1.01 | locus YDR101C, strain arx1, stronger effect = lower value 0.992 | locus YDR137W, strain rgp1, stronger effect = lower value 1.04 | locus YDR159W, strain sac3, stronger effect = lower value 1.01 | locus YDR162C, strain NBP2, stronger effect = lower value 1.02 | locus YDR195W, strain ref2 1.03 | locus YDR297W, strain sur2, stronger effect = lower value 1 | locus YDR318W, strain mcm21, stronger effect = lower value 0.997 | locus YDR334W, strain swr1, stronger effect = lower value 1.03 | locus YDR335W, strain msn5, stronger effect = lower value 1.02 | locus YDR388W, stronger effect = lower value 0.991 | locus YDR392W, strain spt3, stronger effect = lower value 1.03 | locus YDR502C, strain sam2, stronger effect = lower value 0.977 | locus YEL003W, strain gim4, stronger effect = lower value 1.03 | locus YEL037C, strain rad23, stronger effect = lower value 1.02 | locus YEL061C, strain CIN8 (second series), stronger effect = lower value 1.05 | locus YEL061C, strain CIN8, stronger effect = lower value 1 | locus YER015W, strain faa2, stronger effect = lower value 1.01 | locus YER016W, strain bim1, stronger effect = lower value 1 | locus YER110C, stronger effect = lower value 0.991 | locus YER111C, strain swi4, stronger effect = lower value 1.02 | locus YER155C, strain BEM2 (second series), stronger effect = lower value 1.04 | locus YER155C, strain BEM2, stronger effect = lower value 0.975 | locus YER167W, strain BCK2, stronger effect = lower value 0.998 | locus YFR010W, strain ubp6, stronger effect = lower value 1.01 | locus YGL078C, strain dbp3, stronger effect = lower value 0.98 | locus YGL167C, strain pmr1, stronger effect = lower value 1 | locus YGL173C, strain kem1, stronger effect = lower value 1.01 | locus YGL227W, strain vid30, stronger effect = lower value 1.02 | locus YGL240W, strain doc1, stronger effect = lower value 1.02 | locus YGL248W, strain PDE1, stronger effect = lower value 0.985 | locus YGL253W, strain hxk2, stronger effect = lower value 1.01 | locus YGR135W, strain pre9, stronger effect = lower value 0.97 | locus YGR229C, strain SMI1, stronger effect = lower value 1.08 | locus YGR252W, strain gcn5, stronger effect = lower value 0.949 | locus YHR013C, strain ard1, stronger effect = lower value 1.01 | locus YHR027C, strain rpn1, stronger effect = lower value 1.02 | locus YHR030C, strain SLT2, stronger effect = lower value 0.989 and 0.998 | locus YHR079C, strain IRE1 (second series), stronger effect = lower value 0.989 | locus YHR079C, strain IRE1, stronger effect = lower value 1.01 | locus YHR094C, strain hxt1, stronger effect = lower value 0.996 | locus YHR129C, strain ARP1, stronger effect = lower value 0.996 | locus YHR142W, strain chs7, stronger effect = lower value 1.03 | locus YHR200W, strain rpn10, stronger effect = lower value 0.989 | locus YIL066C, strain RNR3, stronger effect = lower value 1.01 | locus YIL073C, strain SPO22, stronger effect = lower value 1.06 | locus YIL125W, strain kgd1, stronger effect = lower value 1 | locus YIR030C, strain dcg1, stronger effect = lower value 0.992 | locus YJL092W, strain hpr5, stronger effect = lower value 1.03 | locus YJL095W, strain BCK1 (second series), stronger effect = lower value 1 | locus YJL095W, strain BCK1, stronger effect = lower value 0.987 and 1.01 | locus YJL115W, strain asf1, stronger effect = lower value 1.01 | locus YJL129C, strain trk1, stronger effect = lower value 1.03 | locus YJL134W, strain LCB3, stronger effect = lower value 0.987 | locus YJL154C, strain vps35, stronger effect = lower value 1.01 | locus YJL164C, strain tpk1, stronger effect = lower value 1.01 | locus YJL166W, strain qcr8, stronger effect = lower value 1.01 | locus YJL168C, strain set2, stronger effect = lower value 0.993 | locus YJL187C, strain SWE1 (second series), stronger effect = lower value 0.975 | locus YJL187C, strain SWE1, stronger effect = lower value 1.01 | locus YJR043C, strain POL32, stronger effect = lower value 1.01
